SMARCA2 activ – activators of SMARCA2 function. MG213 cells, MMTV-luciferase reporter, dexamethasone, overnight. activation, % at 9.1 µM. actives 1% (n = 370,000). AID 652017; in the data active means activation above about 7.8%
ssDAF12 agonist – S. stercoralis DAF-12 activation, primary screen; HEK293 ssDAF-12/GRIP1 lit1-tk-luc reporter, luminescence; % of 3 µM dafachronic acid response; activation, % at 6.8 µM; actives 1% (n = 370,000); AID 652126;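 active means activation above the mean over all tested compounds plus 3 SD, cut at about 0.9% in these data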
DAX1 inh-1 – blocks DAX1 repression of SF-1 activated StAR promoter | inhibition, % at 6.8 µM | actives 1.1% (n = 370,000) | AID 652010 | HEK293T StAR-luciferase reporter, SF-1/DAX-1 repression relief;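 active means inhibition above the mean over all tested compounds plus 3 SD, cut at about 3.6% in these data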;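 further: higher inhibition means more luminescence from relief of DAX-1 repression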
hgDAF12 agonist – hgDAF-12 agonism, primary luciferase screen; HEK293 GAL4-hgDAF12 UAS-luciferase reporter, agonist luminescence; normalized to butyrate control; activation, % at 6.8 µM; actives 1.8% (n = 370,000);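 active means activation above a cutoff set at the mean of all screened compounds plus 3 SD, cut at about 10% in these data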
DAX1 inh-2 – NR0B1 (DAX1) inhibition; P51843; AID 504766; HEK293 Gal4-DAX1 luciferase reporter, luminescence; inhibition, % at 6.75 µM; actives 0.99% (n = 340,000);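 active means inhibition above the mean over all tested compounds plus 3 SD, cut at about 4.2% in these data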;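 further: inhibition shows as a rise in luminescence from relieved DAX1 repression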
Target sequence (P51843 207-470 limits assumed): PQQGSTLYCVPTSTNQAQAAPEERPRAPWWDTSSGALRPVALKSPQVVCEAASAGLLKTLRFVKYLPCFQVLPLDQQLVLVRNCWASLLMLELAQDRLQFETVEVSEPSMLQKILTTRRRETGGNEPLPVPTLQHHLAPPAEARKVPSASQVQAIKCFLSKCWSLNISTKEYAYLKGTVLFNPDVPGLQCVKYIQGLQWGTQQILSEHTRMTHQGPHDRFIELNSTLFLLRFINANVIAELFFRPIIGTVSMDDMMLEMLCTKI
hcDAF12 agonist – H. contortus DAF-12 activation, primary screen; HEK293 hcDAF-12 lit1-tk-luc reporter, luminescence; 0% DMSO, 100% Δ7-dafachronic acid; activation, % at 6.8 µM; actives 1.4% (n = 370,000); AID 652067;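 active means activation above the mean of all tested compounds plus 3 SD, cut at about 5.5% in these data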
Hits are given with their value. A selection: hits, their analogues and other compounds. The true share with any hit is near 4.8%.

`COC(=O)Cn1c(CCC(=O)O)ccc1-c1ccccc1` gave SMARCA2 activ inactive, ssDAF12 agonist inactive, DAX1 inh-1 inactive, hgDAF12 agonist inactive, DAX1 inh-2 5.2 and hcDAF12 agonist inactive.
Screening Cn1ccnc1SCc1cn2cc(Br)ccc2n1 returned SMARCA2 activ inactive, ssDAF12 agonist 1.2, DAX1 inh-1 inactive, hgDAF12 agonist inactive, DAX1 inh-2 inactive and hcDAF12 agonist inactive.
Screening O=C(Nc1cccc(C(F)(F)F)c1)C(Sc1ncnc2ccccc12)c1ccccc1 (centres undefined) returned SMARCA2 activ inactive, ssDAF12 agonist inactive, DAX1 inh-1 inactive, hgDAF12 agonist inactive, DAX1 inh-2 inactive and hcDAF12 agonist inactive.
`S=c1[nH]nc(COc2ccccc2)n1/N=C/c1cccnc1` gave SMARCA2 activ inactive, ssDAF12 agonist inactive, DAX1 inh-1 inactive, hgDAF12 agonist inactive, DAX1 inh-2 inactive and hcDAF12 agonist inactive.
CC(Oc1ccc2ccc(=O)oc2c1)C(=O)NCC1CCC(C(=O)O)CC1 (centres undefined) was read as SMARCA2 activ inactive, ssDAF12 agonist inactive, DAX1 inh-1 inactive, hgDAF12 agonist inactive, DAX1 inh-2 4.7 and hcDAF12 agonist inactive.
`CN1CCN(NC(=O)c2ccc(F)cc2)CC1` gave SMARCA2 activ inactive, ssDAF12 agonist inactive, DAX1 inh-1 inactive, hgDAF12 agonist inactive, DAX1 inh-2 inactive and hcDAF12 agonist inactive.
Screening CCCCCCC1/C(=N\NC(=O)c2ccccc2)CCC1C(=O)OC (centres undefined) returned SMARCA2 activ inactive, ssDAF12 agonist inactive, DAX1 inh-1 inactive, hgDAF12 agonist inactive, DAX1 inh-2 inactive and hcDAF12 agonist inactive.
CCc1ccc(NC(=O)c2cc(C)no2)cc1 was read as SMARCA2 activ inactive, ssDAF12 agonist inactive, DAX1 inh-1 inactive, hgDAF12 agonist inactive, DAX1 inh-2 4.4 and hcDAF12 agonist inactive.
Screening COc1ccc(NC(=O)Nc2cccc3c2O[C@H](CN(C)S(=O)(=O)c2cccs2)[C@@H](C)CN([C@H](C)CO)C3=O)cc1 returned SMARCA2 activ inactive, ssDAF12 agonist inactive, DAX1 inh-1 inactive, hgDAF12 agonist inactive, DAX1 inh-2 inactive and hcDAF12 agonist inactive.
For O=C(NCCSCc1ccccc1)c1ccc(F)cc1 the results were SMARCA2 activ inactive, ssDAF12 agonist inactive, DAX1 inh-1 inactive, hgDAF12 agonist inactive, DAX1 inh-2 inactive and hcDAF12 agonist inactive.
For O=c1c2ccccc2nc2c3ccccc3ncn12 the results were SMARCA2 activ inactive, ssDAF12 agonist inactive, DAX1 inh-1 inactive, hgDAF12 agonist inactive, DAX1 inh-2 inactive and hcDAF12 agonist inactive.
Cc1c(NC(=O)CC2CC(C)OC2=O)c(=O)n(-c2ccccc2)n1C (centres undefined) was read as SMARCA2 activ inactive, ssDAF12 agonist inactive, DAX1 inh-1 inactive, hgDAF12 agonist inactive, DAX1 inh-2 inactive and hcDAF12 agonist inactive.
`CCC(=O)N=c1sc2cc(F)cc(F)c2n1C` gave SMARCA2 activ inactive, ssDAF12 agonist inactive, DAX1 inh-1 inactive, hgDAF12 agonist inactive, DAX1 inh-2 inactive and hcDAF12 agonist 6.1.
For O=C(O)CSc1nc2c(c(C(F)(F)F)n1)CCc1ccccc1-2 the results were SMARCA2 activ inactive, ssDAF12 agonist inactive, DAX1 inh-1 inactive, hgDAF12 agonist inactive, DAX1 inh-2 inactive and hcDAF12 agonist inactive.
For CCOC(=O)C1=NOC2(C1)C(=O)Nc1c(Cl)cccc12 (centres undefined) the results were SMARCA2 activ inactive, ssDAF12 agonist inactive, DAX1 inh-1 inactive, hgDAF12 agonist inactive and hcDAF12 agonist 5.7.
For CN(C)C(CNC(=O)CCCc1c[nH]c2ccccc12)c1ccco1 (centres undefined) the results were SMARCA2 activ inactive, ssDAF12 agonist inactive, DAX1 inh-1 inactive, hgDAF12 agonist inactive, DAX1 inh-2 5.8 and hcDAF12 agonist inactive.
Screening COc1cc(C)ccc1OCC(=O)NC1CCCCCC1 returned SMARCA2 activ inactive, ssDAF12 agonist inactive, DAX1 inh-1 4.3, hgDAF12 agonist inactive, DAX1 inh-2 inactive and hcDAF12 agonist inactive.
Screening COc1ccc(CN=C2NN=C(c3cccc(OC)c3)CS2)cc1 returned SMARCA2 activ inactive, ssDAF12 agonist inactive, DAX1 inh-1 inactive, hgDAF12 agonist inactive, DAX1 inh-2 inactive and hcDAF12 agonist inactive.
COc1cc(/C=C/C(=O)OC(C)C(=O)NC2CCCCC2C)cc(Cl)c1OC (centres undefined) was read as SMARCA2 activ inactive, ssDAF12 agonist inactive, DAX1 inh-1 inactive, hgDAF12 agonist inactive, DAX1 inh-2 6.9 and hcDAF12 agonist inactive.
Screening CC(=O)NC(c1ccccc1)c1nc(-c2cccc(F)c2)cs1 (centres undefined) returned SMARCA2 activ inactive, ssDAF12 agonist inactive, DAX1 inh-1 inactive, hgDAF12 agonist inactive and hcDAF12 agonist inactive.
Screening Cc1nn(C2CCS(=O)(=O)C2)c2nc(C3CC3)cc(C(=O)Nc3cccc(C#N)c3)c12 (centres undefined) returned SMARCA2 activ inactive, ssDAF12 agonist inactive, DAX1 inh-1 inactive, hgDAF12 agonist inactive, DAX1 inh-2 inactive and hcDAF12 agonist inactive.
CCOc1cc(-c2nc3ccccc3s2)ccc1O was read as SMARCA2 activ inactive, ssDAF12 agonist inactive, DAX1 inh-1 inactive, hgDAF12 agonist 11, DAX1 inh-2 inactive and hcDAF12 agonist inactive.
For O=C(O)c1ccc(-c2noc(-c3ccc(F)cc3)n2)cc1 the results were SMARCA2 activ inactive, ssDAF12 agonist inactive, DAX1 inh-1 inactive, hgDAF12 agonist 13, DAX1 inh-2 inactive and hcDAF12 agonist 5.7.
`CCOC(=O)/C(C#N)=C\c1cc(C)n(-c2ccccc2)c1C` gave SMARCA2 activ inactive, ssDAF12 agonist inactive, DAX1 inh-1 inactive, hgDAF12 agonist inactive, DAX1 inh-2 5.3 and hcDAF12 agonist inactive.
`Cc1cc(OCC(=O)N2CCC(C(N)=O)CC2)c2c(C)cc(=O)oc2c1` gave SMARCA2 activ inactive, ssDAF12 agonist inactive, DAX1 inh-1 inactive, hgDAF12 agonist inactive, DAX1 inh-2 7.5 and hcDAF12 agonist inactive.
Screening COc1ccc(S(=O)(=O)N2CCOC23CCN(S(=O)(=O)c2ccccc2)CC3)cc1 returned SMARCA2 activ inactive, ssDAF12 agonist inactive, DAX1 inh-1 inactive, hgDAF12 agonist inactive, DAX1 inh-2 4.3 and hcDAF12 agonist inactive.
`CCOC(=O)c1nc(C)n(-c2ccc([N+](=O)[O-])cc2)n1` gave SMARCA2 activ inactive, ssDAF12 agonist inactive, DAX1 inh-1 inactive, hgDAF12 agonist inactive, DAX1 inh-2 inactive and hcDAF12 agonist inactive.
For CCN1CCN(c2ccc(S(=O)(=O)N3CCOCC3)cc2NC(=O)c2cccc([N+](=O)[O-])c2)CC1 the results were SMARCA2 activ inactive, ssDAF12 agonist 1.1, DAX1 inh-1 inactive, hgDAF12 agonist inactive, DAX1 inh-2 inactive and hcDAF12 agonist inactive.
`O=C(NNC(=O)c1cc(-c2ccncc2)nc2ccccc12)c1cccc(Cl)c1` gave SMARCA2 activ inactive, ssDAF12 agonist 2.6, DAX1 inh-1 inactive, hgDAF12 agonist inactive, DAX1 inh-2 inactive and hcDAF12 agonist inactive.

Screening data from PubChem BioAssay.
